The record followed here is PubChem BioAssay (NCI).

The nature of assay [1]: NCI Yeast Anticancer Drug Screen. Data for the rad50 strain (AID 155).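 Also: 0% = growth of vehicle-only cultures of the same strain.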 To be noted: S. cerevisiae rad50 strain growth inhibition, stronger effect = higher value; at 50.0 µM unless noted. The method in brief: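 Vehicle-treated cultures provide the reference for the growth inhibition reported for compound-exposed, repair-deficient yeast.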
Assay [2] is described as follows: NCI Yeast Anticancer Drug Screen. Data for the mec2-1 strain (AID 157). Conditions: S. cerevisiae mec2-1 strain, stronger effect = higher value; at 50.0 µM unless noted. The method in brief:
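Compounds were applied to mec2-1 yeast cells. Their growth was then compared with that of vehicle-treated cultures to give growth inhibition.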

Assay [3] can be described thus: NCI Yeast Anticancer Drug Screen. Data for the sgs1 mgt1 strain (AID 161).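 Also: 0% = growth of cultures given vehicle only.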 Conditions: S. cerevisiae sgs1 mgt1 strain, stronger effect = higher value; at 50.0 µM unless noted. The procedure, abridged: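 Percent growth inhibition was derived by comparing compound-exposed mutant yeast with vehicle-exposed cultures. The strain carries alterations in DNA damage repair.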
Assay [4] is described as follows: NCI Yeast Anticancer Drug Screen. Data for the cln2 rad14 strain (AID 165).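 Also: 0% = growth equal to vehicle treated cultures.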 To be noted: S. cerevisiae cln2 rad14 strain, stronger effect = higher value; at 50.0 µM unless noted. The method in brief:
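Strain: cln2 rad14 yeast, altered in cell cycle control and DNA damage repair. Read-out: growth inhibition vs vehicle.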

The nature of assay [5]: NCI Yeast Anticancer Drug Screen. Data for the bub3 strain (AID 167). To be noted: S. cerevisiae bub3 mutant strain, stronger effect = higher value; at 50.0 µM unless noted. The procedure, abridged:
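Mutant yeast screening strain plus compound; vehicle-treated cultures serve as the 0% inhibition reference.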

The nature of assay [6]: NCI Yeast Anticancer Drug Screen. Data for the mlh1 rad18 strain (AID 175). To be noted: S. cerevisiae mlh1 rad18 strain growth inhibition, stronger effect = higher value; at 50.0 µM unless noted. The procedure, abridged: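 A repair-deficient yeast strain is exposed to test compound, and growth is scored relative to vehicle-treated controls.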

The panel holds about 79,000 compounds, 15% with a hit somewhere; the sample as a whole holds those more often. Unmarked numbers belong to inactive results. Calls of active or inactive are those of the source. Rule as the data show it: active = growth inhibition above about 70%; inactive = the rest.

Consider `COC1OC(COC(c2ccccc2)(c2ccccc2)c2ccccc2)C(O)C(O)C1O` (centres undefined), for which the growth inhibition in assay [1] is 40.7%; in assay [2], 47%; in assay [3] it was 42.6%; in assay [4], 84.5% (active); in assay [5] it was 38%; in assay [6] it was 41.1%.
Regarding `COC1OC(CO)C(O)C(Nc2ccc([N+](=O)[O-])cc2[N+](=O)[O-])C1O` (centres undefined), the growth inhibition in assay [1] is 7.2%; in assay [2], 1.05%; in assay [3], 19.1%; in assay [4], -53.6%; in assay [5], -10.8%; in assay [6] it was 1.1%.
`Clc1c(Cl)c(Cl)c(C[n+]2c(Cl)sc3ccccc32)c(Cl)c1Cl`: the growth inhibition in assay [1] was 12.6%; in assay [2] it was 10.2%; in assay [3], 5.05%; in assay [4], -6.6%; in assay [5], 10.3%; in assay [6] it was 6.2%.
Regarding `CC(=O)Nc1ccc(CCCc2ccc([N+](=O)[O-])cc2)cc1`, the growth inhibition is 3.15% in assay [1]; 3.35% in assay [2]; -10.9% in assay [3]; -70.2% in assay [4]; 1.6% in assay [5]; 0% in assay [6].
With `COc1ccc2c(c1)c(C)cc[n+]2C`, the growth inhibition in assay [1] was -3.3%; in assay [2] it was 8.5%; in assay [3], -5.9%; in assay [4] it was -9.65%; in assay [5], -3.05%; in assay [6] it was -19.3%.
As to `CC(=O)OCC(OC(C)=O)C(OC(C)=O)C(OC(C)=O)C(OC(C)=O)C(=O)NC1CCc2ccccc2C1` (centres undefined), the growth inhibition in assay [1] is 24.8%; in assay [2] it was 2.6%; in assay [3], 13.6%; in assay [4] it was 30.4%; in assay [5], 0.25%; in assay [6] it was 21.9%.
In the case of `C=C1[C@@H](O)C[C@@H]2C[C@@]3(C)[C@H](C(C)(C)C[C@@H]3O)C12O` (some centres undefined), the growth inhibition was -4.25% in assay [1]; -17.5% in assay [2]; -20.9% in assay [3]; 5% in assay [4]; -19% in assay [5]; -20.2% in assay [6].
With `CC(NC(C#N)CC12CC3CC(CC(C3)C1)C2)c1ccccc1` (centres undefined), the growth inhibition is -11.8% in assay [1]; -11.4% in assay [2]; -11.6% in assay [3]; 12.2% in assay [4]; 6.75% in assay [5]; -30.6% in assay [6].
Regarding `Cc1c2n(c(=O)[nH]c1=O)C1OC(CO)C(O2)C1N=[N+]=[N-]` (centres undefined), the growth inhibition was -11.1% in assay [1]; -17.6% in assay [2]; -27.2% in assay [3]; -7.55% in assay [4]; -9.65% in assay [5]; -34.6% in assay [6].
On to `CCOC(=N)n1c(=O)n(C2=NCCN2)c2ccccc21`, for which the growth inhibition in assay [1] was 0.45%; in assay [2], 0.35%; in assay [3], -48.5%; in assay [4], 1.95%; in assay [5], 22.2%; in assay [6], -43.8%.
For `CCOC(=O)c1[nH]c(-c2[nH]c(-c3[nH]c(-c4[nH]c(C(=O)OCC)c(C)c4C(=O)OCC)c(C(=O)OCC)c3C)c(C)c2C(=O)OCC)c(C(=O)OCC)c1C`, the growth inhibition in assay [1] was -24.7%; in assay [2] it was -16%; in assay [3] it was -21.3%; in assay [4] it was 6.85%; in assay [5] it was -14.1%; in assay [6], -74%.
On to `NC(=O)C(=CN1C(=O)CC(=O)NC1=S)C(N)=O`, for which the growth inhibition in assay [1] was -29.8%; in assay [2] it was -34%; in assay [3], -11.6%; in assay [4], -13.8%; in assay [5], -26.6%; in assay [6], 13.5%.
For `N#CC1C(c2ccc(Cl)cc2)C(C(N)=O)C(=O)NC1(O)c1ccccc1` (centres undefined), the growth inhibition was -1.45% in assay [1]; -5.4% in assay [2]; 8.45% in assay [3]; 8.95% in assay [4]; 4.15% in assay [5]; 15.6% in assay [6].
Regarding `O=C(O)C1=CCCc2ccc3ccccc3c21`, the growth inhibition in assay [1] was 10.2%; in assay [2], 6%; in assay [3], 0.2%; in assay [4], -20.4%; in assay [5], -27.9%; in assay [6] it was 6.25%.
Regarding `CS/C(=N\c1nccs1)NC(=O)c1cccc(Cl)c1`, the growth inhibition is 7.65% in assay [1]; 20.4% in assay [2]; 30.2% in assay [3]; 18.8% in assay [4]; 22.4% in assay [5]; 10.8% in assay [6].
With `Clc1nc(-c2ccccc2)ns1`, the growth inhibition in assay [1] is 1.9%; in assay [2], -9.3%; in assay [3], -12.7%; in assay [4], 1.45%; in assay [5], -6.85%; in assay [6] it was -10.4%.
In the case of `CCOCCC(=O)OCCCl`, the growth inhibition in assay [1] was 29.2%; in assay [2], 9.4%; in assay [3] it was 13.3%; in assay [4], 10.1%; in assay [5], 15.7%; in assay [6] it was 22.9%.
As for `C=C(NC(=O)C(c1ccccc1)c1ccccc1)C(=O)O`, the growth inhibition in assay [1] is 21.6%; in assay [2], 11.7%; in assay [3], -1.15%; in assay [4], -25.1%; in assay [5], -1.9%; in assay [6] it was 17.4%.
For `CCNC(=O)c1ccccc1N=NN(C)C`, the growth inhibition in assay [1] was -1.15%; in assay [2] it was 25.4%; in assay [3], -0.65%; in assay [4] it was 5.65%; in assay [5], 5%; in assay [6], 21.9%.
